Results on five compounds are retold here after PubChem BioAssay (Tox21).

The structures appear in SMILES notation. Inconclusive results are not listed. Activity calls are given as the source filed them. Unless noted, calls come from the whole dose curve; as a rule, active = well fitted curve in the direction sought with a large enough effect in the repeat runs; inconclusive = weak or mixed curves; inactive = no such curve, though single readings can be large; an effect the other way counts as inactive or inconclusive.

Assay [1] is described as follows: qHTS assay to identify small molecule agonists of the sonic hedgehog signaling (Shh) pathway (AID 1259368; calls by dose curve;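 note: NIH/3T3-derived 3T3Gli1-Luc cells carrying a stable Gli1-driven firefly luciferase reporter; nearly all actives have a fitted effect of over 15% in size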). The note with it: NIH/3T3 Gli1-Luc reporter, luciferase, 24 h, active compounds read high; series mostly up to 92.4 µM. In short, it runs like this:
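3T3Gli1-Luc (NIH/3T3 clone, stable Gli1-Luc); 4 hr pre-incubation, then cpd in DMSO 24 hr, 37 C/5% CO2; luciferase reagent 30 min RT; luminescence.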

Assay [2] deals with Estrogen receptor beta (Homo sapiens) (UniProt Q92731). Nature of the assay: qHTS assay to identify small molecule agonists of the estrogen receptor beta (ER-beta) signaling pathway (AID 1259377; active = well fitted activation curve with a large enough effect in the signal ratio in the repeat runs, not every such curve was filed as active; the % refers to the signal ratio). The settings on record: ER-beta-UAS-bla HEK293T, beta-lactamase FRET ratio, 16 h; series mostly up to 92.4 µM. In short, it runs like this:
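In HEK293T cells bearing a UAS-beta-lactamase reporter under ER-beta control, DMSO-delivered compounds were incubated for 16 hr at 37C. Activity was detected as fluorescence 2 hours after LiveBLAzer B/G FRET substrate addition.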

For assay [3] the target is unchanged. The assay can be described thus: qHTS assay to identify small molecule antagonists of the estrogen receptor beta (ER-beta) signaling pathway (AID 1259378; active = well fitted inhibition curve with a large enough effect in the signal ratio in the repeat runs, not every such curve was filed as active; the % refers to the signal ratio). The note with it: ER-beta-UAS-bla HEK293T, beta-lactamase FRET ratio, 16 h; series mostly up to 92.4 µM. In short, it runs like this: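 ER-beta-UAS-bla HEK293T cells in 2% charcoal-stripped FBS medium treated with compound plus 1nM final 17-beta-estradiol for 16 hr at 37C. Beta-lactamase reporter read by FRET substrate fluorescence after 2 hours at room temperature.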

The nature of assay [4]: qHTS assay to identify small molecule agonists of the androgen receptor (AR) signaling pathway in the presence of an antagonist - cell viability counter screen (AID 1259379).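 Note: MDA-kb2 human breast cancer cells carrying an MMTV luciferase reporter; nearly all actives have a fitted effect of over 25% in size.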 The note with it: MDA-kb2 viability, CellTiter-Fluor, 16 h; series mostly up to 92.4 µM. In outline: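 Cells: MDA-kb2 (MMTV-luc, AR and GR elements), 3,000/well, 5 hr settle. Added: nilutamide 3.0uM final, then compounds (15 conc.). Incubation: 16 hr, 37C, no CO2. Read-out: CellTiter-Fluor, 1 hr, fluorescence.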
On the technique in general: qHTS replaces the single test concentration by a dilution series.

Assay [5] is described as follows: qHTS assay to identify small molecule agonists of the estrogen receptor beta (ER-beta) signaling pathway - cell viability counter screen (AID 1259380). Note: nearly all actives have a fitted effect of over 30% in size. The settings on record: ER-beta-bla HEK293T viability, CellTiter-Glo luminescence, 16 h; series mostly up to 92.4 µM. In short, it runs like this: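 HEK293T ER-beta-UAS-bla; 2% CS-FBS; 6 hr pre-plate, 16 hr cpd at 37C/5% CO2; LiveBLAzer read first, then CellTiter-Glo 30 min RT, luminescence.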

Assay [6] in a line: qHTS assay to identify small molecule antagonists of the estrogen receptor beta (ER-beta) signaling pathway - cell viability counter screen (AID 1259382). Note: nearly all actives have a fitted effect of over 55% in size. The settings on record: ER-beta-UAS-bla HEK293T viability, CellTiter-Glo luminescence, 16 h; series mostly up to 92.4 µM. In outline: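 Cells: ER-beta-UAS-bla HEK293T, 2,000/well, 2% CS-FBS, 6 hr settle. Cpd + E2 (1nM final), 16 hr, 37C/5% CO2. Bla FRET substrate 2 hr RT, then CellTiter-Glo 30 min RT, luminescence.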

Assay [7] in a line: qHTS assay to identify small molecule agonists of the estrogen receptor alpha (ER-alpha) signaling pathway in the presence of an antagonist - cell viability counter screen (AID 1259386).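 Note: cells exposed to compounds for 22 h at 37 °C before the viability read; nearly all actives have a fitted effect of over 30% in size.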 The note with it: VM7Luc4E2 viability, CellTiter-Fluor fluorescence, 22 h; series mostly up to 92.4 µM. In outline: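 VM7Luc4E2, stripped-serum pre-culture 5 d; 24hr plating; +ICI-182,780 10.0nM final; cpds 15 conc, 22hr, 37C/5% CO2; CellTiter-Fluor added at 21hr, fluorescence 1hr later.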

The target in assay [8] is Progesterone receptor (Homo sapiens) (UniProt P06401). The assay can be described thus: qHTS assay to identify small molecule agonists of the progesterone receptor (PR) signaling pathway (AID 1346784; calls by dose curve; note: nearly all actives have a fitted effect of over 30% in size). The note with it: PR-UAS-bla HEK293T, beta-lactamase FRET ratio, 16 h; series mostly up to 92.4 µM. In short, it runs like this:
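Using charcoal-stripped serum (2%) to limit endogenous steroids, PR-UAS-bla HEK 293T cells received compounds for 16 hr at 37C after 6 hr plating; beta-lactamase FRET fluorescence was recorded following 2 hr substrate loading at room temperature.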

Assay [9] shares this target. Nature of the assay: qHTS assay to identify small molecule antagonists of the progesterone receptor (PR) signaling pathway (AID 1346795; active = well fitted inhibition curve with a large enough effect in the signal ratio in the repeat runs, not every such curve was filed as active; the % refers to the signal ratio; note: potency is the fitted concentration of half-maximal effect). The settings on record: PR-UAS-bla HEK293T, beta-lactamase FRET ratio, 16 h; series mostly up to 92.4 µM. In short, it runs like this:
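Inhibition of R5020-induced (1 nM final) beta-lactamase reporter signal in PR-UAS-bla HEK293T cells was scored by FRET fluorescence after overnight (16 hr) compound treatment.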

A short description of assay [10]: qHTS assay to identify small molecule antagonists of the progesterone receptor (PR) signaling pathway - cell viability counter screen (AID 1346798). Note: nearly all actives have a fitted effect of over 50% in size. The note with it: PR-UAS-bla HEK293T viability, CellTiter-Glo luminescence, 16 h; series mostly up to 92.4 µM. In outline:
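ATP content as viability readout: CellTiter-Glo luminescence, 30 min room temperature, in PR-UAS-bla HEK293T cells after 16 hr compound/R5020 treatment at 37C and 5% CO2.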

Assay [11] is described as follows: qHTS assay to identify small molecule agonists of the progesterone receptor (PR) signaling pathway - cell viability counter screen (AID 1346799; calls by dose curve; note: nearly all actives have a fitted effect of over 45% in size). The note with it: PR-UAS-bla HEK293T viability, CellTiter-Glo luminescence, 16 h; series mostly up to 92.4 µM. In outline: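 Cytotoxicity in PR-bla HEK293T cells: 16 h compound, 37C; CellTiter-Glo added post-FRET read; luminescence after 30 min RT.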

Assay [12] is described as follows: qHTS assay to identify small molecule antagonists of the TGF-beta/Smad signaling pathway - cell viability counter screen (AID 1346824). Note: nearly all actives have a fitted effect of over 50% in size. The note with it: SBE-bla HEK293T viability, CellTiter-Glo luminescence; series mostly up to 76.8 µM. In short, it runs like this: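 SBE-bla HEK 293T cells, incubated overnight, then compound plus 0.25 ng/mL TGF-beta1 (stock added) for 5 hr at 37 C. Viability was read in the same wells by CellTiter-Glo luminescence after 30 min at room temperature.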

Assay [13] can be described thus: qHTS assay to identify small molecule agonists of the TGF-beta/Smad signaling pathway - cell viability counter screen (AID 1346829). Note: top concentration of the series differs between compounds; nearly all actives have a fitted effect of over 45% in size. The note with it: SBE-bla HEK293T viability, CellTiter-Glo luminescence, 5 h; series mostly up to 76.8 µM. In short, it runs like this: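 CellTiter-Glo luminescence readout; SBE-bla HEK 293T cells, overnight plating, compound 5 hr at 37 C/5% CO2, then bla substrate 2 hr RT, then CellTiter-Glo 30 min RT.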

The nature of assay [14]: qHTS assay to identify small molecule agonists of the TGF-beta/Smad signaling pathway (AID 1346859; active = well fitted activation curve with a large enough effect in the signal ratio in the repeat runs, not every such curve was filed as active; the % refers to the signal ratio). The note with it: SBE-bla HEK293T, TGF-beta/Smad beta-lactamase reporter, 5 h; series mostly up to 76.8 µM. In short, it runs like this:
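Stable Smad binding element-beta-lactamase HEK 293T cells; 5 hr compound exposure at 37 C under 5% CO2; 2 hr room-temperature substrate step; fluorescence excited at 405 nm, collected at 460 nm and 530 nm.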

Assay [15] deals with Thyrotropin-releasing hormone receptor (Homo sapiens) (UniProt P34981). The assay can be described thus: qHTS assay to identify small molecule antagonists of the thyrotropin-releasing hormone receptor (TRHR) signaling pathway (AID 1346877; active = well fitted inhibition curve with a large enough effect in the repeat runs, not every such curve was filed as active). The note with it: TRHR-HEK293, TRH-induced calcium fluorescence, antagonist mode; series mostly up to 51.3 µM. In outline: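 Intracellular calcium fluorescence, read kinetically every second over 3 min, reports TRH-evoked signalling in HEK293 cells carrying TRHR. Test compounds were added 5 min ahead of a 1 nM TRH challenge.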

The target in assay [16] is Estrogen receptor (Homo sapiens) (UniProt P03372). The assay can be described thus: qHTS assay to identify small molecule agonists of the estrogen receptor alpha (ER-alpha) signaling pathway in the presence of an antagonist (AID 1259383; calls by dose curve; note: top concentration of the series differs between compounds; nearly all actives have a fitted effect of over 15% in size). The note with it: VM7Luc4E2 cells, ERE-luciferase, +ICI-182,780, 22 h; series mostly up to 92.4 µM. In short, it runs like this: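 VM7Luc4E2, endog. ER-alpha + 4×ERE-luc; charcoal-stripped FBS, phenol red-free, 5 d; 24hr plating; +10.0nM ICI-182,780 (final); cpds 15 conc, 22hr, 37C/5% CO2; ONE-Glo luminescence.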

Assay [17] can be described thus: qHTS assay to identify small molecule agonists or antagonists of the thyroid stimulating hormone receptor (TSHR) signaling pathway - wild type cell line counter screen (AID 1259384; calls by dose curve). The note with it: HEK293 wild type, cAMP HTRF counter-screen, active compounds read high; series mostly up to 92.4 µM. In outline: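 Wild-type Hek293 cells, 800/well, 18 h at 37C, then compound with Ro20-1724 for 30 min RT. cAMP by HTRF (cAMP-d2/anti-cAMP cryptate), 1 h RT, fluorescence read. 15 concentrations, triplicates.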

The target in assay [18] is Thyrotropin receptor (Homo sapiens) (UniProt P16473). The assay can be described thus: qHTS assay to identify small molecule antagonists of the thyroid stimulating hormone receptor (TSHR) signaling pathway (AID 1259385; calls by dose curve; note: nearly all actives have a fitted effect of over 20% in size). The note with it: TSHR-HEK293 cAMP HTRF, TSH-stimulated antagonist mode; series mostly up to 92.4 µM. In short, it runs like this: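 TSHR-HEK293 cells (800/well) plated 18 h, then compounds with Ro20-1724 and TSH at 1.5 ng/mL final, 30 min at room temperature. cAMP quantified by HTRF (cAMP-d2/anti-cAMP-cryptate, 1 h); 15 concentrations in triplicate.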

In assay [19] the target is Androgen receptor (Homo sapiens) (UniProt P10275). The assay can be described thus: qHTS assay to identify small molecule agonists of the androgen receptor (AR) signaling pathway in the presence of an antagonist (AID 1259381; calls by dose curve; note: nearly all actives have a fitted effect of over 15% in size). The settings on record: MDA-kb2 MMTV-luciferase, AR agonist + nilutamide, 16 h; series mostly up to 92.4 µM. In short, it runs like this: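 MDA-kb2 cells, 3,000/well, rested 5hr at 37C/0% CO2 → nilutamide 3.0uM final or buffer → compounds, 15 conc. → 16hr at 37C → ONE-Glo, 30min RT → luminescence.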
Androgen receptor (Homo sapiens), sequence (P10275 whole entry, looked up): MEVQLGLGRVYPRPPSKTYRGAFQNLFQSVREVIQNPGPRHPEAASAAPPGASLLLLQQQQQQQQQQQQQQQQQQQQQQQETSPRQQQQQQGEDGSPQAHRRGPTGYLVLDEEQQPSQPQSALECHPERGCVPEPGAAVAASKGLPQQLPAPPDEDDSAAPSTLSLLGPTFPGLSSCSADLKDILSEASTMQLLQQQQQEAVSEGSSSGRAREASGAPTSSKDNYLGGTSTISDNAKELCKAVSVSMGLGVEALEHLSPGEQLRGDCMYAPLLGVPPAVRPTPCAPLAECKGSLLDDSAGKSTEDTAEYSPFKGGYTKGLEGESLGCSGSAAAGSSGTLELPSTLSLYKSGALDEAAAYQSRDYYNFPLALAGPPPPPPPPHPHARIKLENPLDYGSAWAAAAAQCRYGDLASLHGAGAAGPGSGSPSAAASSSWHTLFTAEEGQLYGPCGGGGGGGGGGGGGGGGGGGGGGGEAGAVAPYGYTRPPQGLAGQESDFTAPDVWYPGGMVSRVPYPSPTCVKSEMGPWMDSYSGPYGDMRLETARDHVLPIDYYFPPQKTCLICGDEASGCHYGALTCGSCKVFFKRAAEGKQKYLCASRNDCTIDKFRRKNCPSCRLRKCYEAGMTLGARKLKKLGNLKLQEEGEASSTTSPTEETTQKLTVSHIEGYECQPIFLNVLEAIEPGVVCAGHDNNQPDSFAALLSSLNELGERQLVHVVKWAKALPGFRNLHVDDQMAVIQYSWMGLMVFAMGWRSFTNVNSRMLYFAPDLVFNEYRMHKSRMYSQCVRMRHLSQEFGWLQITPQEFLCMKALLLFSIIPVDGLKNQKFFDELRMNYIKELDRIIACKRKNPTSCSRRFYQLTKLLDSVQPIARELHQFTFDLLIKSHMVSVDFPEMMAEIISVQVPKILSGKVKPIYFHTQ

Estrogen receptor (Homo sapiens), sequence (P03372 whole entry, looked up): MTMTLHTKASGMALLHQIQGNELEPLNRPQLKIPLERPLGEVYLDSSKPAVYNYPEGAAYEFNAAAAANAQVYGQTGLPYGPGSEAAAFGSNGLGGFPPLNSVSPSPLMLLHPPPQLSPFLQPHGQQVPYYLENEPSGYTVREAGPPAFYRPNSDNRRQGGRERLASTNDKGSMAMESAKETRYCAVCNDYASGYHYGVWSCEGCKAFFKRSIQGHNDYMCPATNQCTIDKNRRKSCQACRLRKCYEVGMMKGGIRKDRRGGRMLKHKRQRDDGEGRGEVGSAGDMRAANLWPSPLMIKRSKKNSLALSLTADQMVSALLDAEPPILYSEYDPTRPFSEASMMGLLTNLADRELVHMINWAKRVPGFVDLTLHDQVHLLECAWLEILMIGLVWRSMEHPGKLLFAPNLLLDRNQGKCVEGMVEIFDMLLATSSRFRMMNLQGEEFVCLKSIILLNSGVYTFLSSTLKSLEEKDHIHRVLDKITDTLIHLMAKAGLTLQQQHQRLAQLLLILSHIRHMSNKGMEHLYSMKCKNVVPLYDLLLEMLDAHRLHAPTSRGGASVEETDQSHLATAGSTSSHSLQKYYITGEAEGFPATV
Thyrotropin-releasing hormone receptor (Homo sapiens), sequence (P34981 whole entry, looked up): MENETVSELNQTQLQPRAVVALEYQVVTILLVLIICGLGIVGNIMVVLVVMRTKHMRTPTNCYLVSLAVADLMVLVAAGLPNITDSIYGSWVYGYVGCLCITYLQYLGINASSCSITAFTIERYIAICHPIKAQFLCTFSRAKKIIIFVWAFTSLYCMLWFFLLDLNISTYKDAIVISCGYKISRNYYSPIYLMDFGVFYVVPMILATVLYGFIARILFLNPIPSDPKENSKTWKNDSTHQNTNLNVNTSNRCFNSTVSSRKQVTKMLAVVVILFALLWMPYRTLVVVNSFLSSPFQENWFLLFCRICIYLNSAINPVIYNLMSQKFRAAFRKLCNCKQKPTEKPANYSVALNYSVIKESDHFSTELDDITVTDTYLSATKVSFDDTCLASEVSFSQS
Estrogen receptor beta (Homo sapiens), sequence (Q92731 whole entry, looked up): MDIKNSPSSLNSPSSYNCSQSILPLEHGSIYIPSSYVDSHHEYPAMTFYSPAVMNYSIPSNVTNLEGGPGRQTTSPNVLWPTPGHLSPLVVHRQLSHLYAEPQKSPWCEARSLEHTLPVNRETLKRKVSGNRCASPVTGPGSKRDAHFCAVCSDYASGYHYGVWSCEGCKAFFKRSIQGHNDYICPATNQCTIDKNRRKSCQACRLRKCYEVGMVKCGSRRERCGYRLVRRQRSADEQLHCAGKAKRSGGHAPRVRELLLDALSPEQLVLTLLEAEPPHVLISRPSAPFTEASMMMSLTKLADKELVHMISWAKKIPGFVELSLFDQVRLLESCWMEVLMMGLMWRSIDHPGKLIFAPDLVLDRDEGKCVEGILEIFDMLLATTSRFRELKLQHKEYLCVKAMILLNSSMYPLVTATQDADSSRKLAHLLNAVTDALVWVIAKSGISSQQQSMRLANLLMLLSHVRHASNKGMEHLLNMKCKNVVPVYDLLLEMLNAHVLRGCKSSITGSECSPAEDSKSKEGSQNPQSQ
Thyrotropin receptor (Homo sapiens), sequence (P16473 whole entry, looked up): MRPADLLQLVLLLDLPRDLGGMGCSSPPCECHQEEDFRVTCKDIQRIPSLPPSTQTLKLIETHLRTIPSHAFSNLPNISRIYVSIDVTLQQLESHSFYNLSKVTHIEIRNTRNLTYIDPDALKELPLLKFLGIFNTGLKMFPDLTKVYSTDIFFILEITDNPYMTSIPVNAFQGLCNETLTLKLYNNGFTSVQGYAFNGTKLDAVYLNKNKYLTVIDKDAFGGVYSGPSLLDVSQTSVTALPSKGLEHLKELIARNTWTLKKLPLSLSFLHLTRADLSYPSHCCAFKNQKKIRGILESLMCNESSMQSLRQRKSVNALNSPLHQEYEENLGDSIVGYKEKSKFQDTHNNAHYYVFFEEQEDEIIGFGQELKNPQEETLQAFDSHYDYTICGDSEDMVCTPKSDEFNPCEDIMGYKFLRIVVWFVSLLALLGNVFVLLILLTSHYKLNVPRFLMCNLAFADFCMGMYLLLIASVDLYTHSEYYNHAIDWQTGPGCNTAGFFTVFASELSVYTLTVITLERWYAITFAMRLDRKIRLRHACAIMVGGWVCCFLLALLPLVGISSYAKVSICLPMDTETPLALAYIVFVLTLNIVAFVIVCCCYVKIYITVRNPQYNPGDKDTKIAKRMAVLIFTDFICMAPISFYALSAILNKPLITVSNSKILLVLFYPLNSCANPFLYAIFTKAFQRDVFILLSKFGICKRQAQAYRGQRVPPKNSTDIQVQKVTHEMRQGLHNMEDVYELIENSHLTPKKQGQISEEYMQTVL
Progesterone receptor (Homo sapiens), sequence (P06401 whole entry, looked up): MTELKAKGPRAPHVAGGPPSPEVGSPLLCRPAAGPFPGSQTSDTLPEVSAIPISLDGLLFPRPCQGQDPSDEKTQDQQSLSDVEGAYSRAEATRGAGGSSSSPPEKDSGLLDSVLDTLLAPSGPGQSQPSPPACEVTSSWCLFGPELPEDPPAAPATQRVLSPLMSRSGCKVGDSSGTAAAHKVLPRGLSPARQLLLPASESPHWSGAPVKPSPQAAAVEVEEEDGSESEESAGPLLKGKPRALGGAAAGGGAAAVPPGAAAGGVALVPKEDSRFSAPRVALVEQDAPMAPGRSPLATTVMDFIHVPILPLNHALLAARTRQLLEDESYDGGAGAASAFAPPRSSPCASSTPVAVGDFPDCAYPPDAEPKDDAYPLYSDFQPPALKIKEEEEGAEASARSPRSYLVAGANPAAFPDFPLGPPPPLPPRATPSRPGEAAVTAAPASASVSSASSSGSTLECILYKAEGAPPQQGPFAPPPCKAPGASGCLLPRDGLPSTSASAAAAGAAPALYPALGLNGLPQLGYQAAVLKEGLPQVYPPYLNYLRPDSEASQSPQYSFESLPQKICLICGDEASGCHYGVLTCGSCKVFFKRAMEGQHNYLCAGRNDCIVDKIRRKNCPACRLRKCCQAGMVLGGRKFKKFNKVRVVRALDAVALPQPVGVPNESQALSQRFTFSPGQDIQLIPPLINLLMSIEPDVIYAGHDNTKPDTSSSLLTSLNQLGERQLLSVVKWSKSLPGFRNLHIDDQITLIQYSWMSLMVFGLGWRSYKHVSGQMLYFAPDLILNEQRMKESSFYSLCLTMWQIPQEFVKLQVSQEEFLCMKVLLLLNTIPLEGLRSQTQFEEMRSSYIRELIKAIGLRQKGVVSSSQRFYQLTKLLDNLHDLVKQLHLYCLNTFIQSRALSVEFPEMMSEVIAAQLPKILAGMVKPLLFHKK

In the case of `NCCNCCN`, the call in assay [1], in [6], in assay [10], in assay [11], in [12] and in assay [13] was inactive. Moreover, the outcome in [14] and in assay [15] was inactive. In addition, the Potency entry in assay [2], in assay [3], in assay [4], in assay [5], in [7] and in assay [8] was “inactive” throughout. Further, the Potency entry in [9] is “inactive”.
Turning to `CC(C)OC(=O)COc1ccc(Cl)cc1Cl`, the call in assay [1], in [6], in assay [17], in assay [18], in assay [10] and in [11] was inactive. Besides, the outcome in assay [12], in assay [13] and in assay [14] was inactive. Further, the Potency result in [4], in [5], in assay [16], in assay [7], in assay [8] and in assay [9] was “inactive” in each case.
Turning to `CCCCCCCC=O`, the call in [1], in assay [6], in assay [10], in [11], in assay [12] and in assay [13] was inactive. The call in assay [14] was inactive. For the same compound, the Potency result in assay [4], in assay [5], in [16], in assay [7], in [8] and in [9] was “inactive” throughout.
On to `OCc1cccc(Oc2ccccc2)c1`, for which the outcome in [1], in assay [6], in [17], in [18], in assay [10] and in assay [11] was inactive. Besides, the result in assay [12], in [13] and in assay [14] was inactive. The Potency result in [3], in assay [5], in assay [19], in assay [7] and in assay [8] was “inactive” each time. Besides, the Potency in assay [9] is 54.5 µM (active).
As for `CC(CCO)CC(C)(C)C` (stereo unspecified), the result in assay [1], in assay [6], in [17], in assay [18], in assay [10] and in assay [11] was inactive. In addition, the call in [12], in [13], in [14] and in [15] was inactive. The Potency result in assay [2], in assay [3], in assay [5], in assay [19], in assay [16] and in assay [7] was “inactive” throughout. In addition, the Potency entry in [8] and in assay [9] was “inactive” in each case.
